Screening results deposited in PubChem BioAssay by National Center for Advancing Translational Sciences (NCATS).
DT40 TDP1 CPT: qHTS for Inhibitors of human tyrosyl-DNA phosphodiesterase 1 (TDP1): qHTS in cells in presence of CPT; Potency, µM (titrated, usually from 46.2 µM), for the others: top-dose activity change, negative = growth inhibition, usual class: inhibitors; hit rate 12% among 420,000; chicken DT40 Tdp1-/-;hTDP1 cells + 20 nM CPT, ATP luminescence, 48 h; note: nearly all actives have a fitted effect of over 55% in size
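Chicken DT40 Tdp1-/- cells complemented with human TDP1, 400 cells/well, exposed to compounds plus 20 nM camptothecin for at least 48 h at 37 C; viability read as ATP content by CellTiter-Glo luminescence.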
TDP1 inh: qHTS Assay for Inhibitors of Tyrosyl-DNA Phosphodiesterase (TDP1) | Tyrosyl-DNA phosphodiesterase 1 (Homo sapiens), Q9NUW8 | AID 485290, 2010 | Potency, µM (highest dose often 130 µM), for inactives: at the highest dose activity change, negative = inhibition, usual class: inhibitors | hit rate 0.28% among 350,000 | recombinant TDP1, AlphaScreen DNA substrate cleavage; note: nearly all actives have a fitted effect of over 40% in size
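Signal: AlphaScreen proximity between streptavidin donor and anti-FITC acceptor beads on intact substrate. Reaction: Tdp1 1 nM, substrate 15 nM final, 5 min RT after 15 min compound preincubation.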
VP16 counter: VP16 counterscreen qHTS for inhibitors of ROR gamma transcriptional activity; Potency, µM (doses to about 53.6 µM), for the others: top-dose activity, negative = inhibition, most hits filed as inhibitors; hit rate 3.5% among 310,000; Drosophila S2 Gal4-VP16 UAS-luciferase, luminescence, 20 h;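 note: Gal4-VP16 expression switched on by copper sulfate through the metallothionein promoter; nearly all actives have a fitted effect of over 50% in size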
TDP1 cell noCPT: qHTS for Inhibitors of human tyrosyl-DNA phosphodiesterase 1 (TDP1): qHTS in cells in absence of CPT; DT40 Tdp1-/- hTDP1 cells, no CPT, ATP luminescence, 48 h; Potency, µM (series often up to 46.2 µM), without a hit: at the highest dose activity change, negative = growth inhibition, hits mostly inhibitors; hit rate 15% among 420,000; note: nearly all actives have a fitted effect of over 55% in size
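Readout: luminescence from CellTiter-Glo after 30 min in the dark at RT. Cells: DT40 Tdp1-/- with stable hTDP1, 400/well. Exposure: compounds alone, ≥48 hr, 37 °C.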
RORgamma inh: qHTS for inhibitors of ROR gamma transcriptional activity; Potency, µM (series often up to 53.6 µM), for the others: at the top dose activity change, negative = inhibition, actives largely listed as inhibitors; Nuclear receptor ROR-gamma (Mus musculus), P51450; Drosophila S2 Gal4-RORgamma UAS-luciferase reporter, 20 h; hit rate 5.4% among 310,000; note: nearly all actives have a fitted effect of over 60% in size
Target sequence (P51450 whole entry, looked up, the tested form may be a part): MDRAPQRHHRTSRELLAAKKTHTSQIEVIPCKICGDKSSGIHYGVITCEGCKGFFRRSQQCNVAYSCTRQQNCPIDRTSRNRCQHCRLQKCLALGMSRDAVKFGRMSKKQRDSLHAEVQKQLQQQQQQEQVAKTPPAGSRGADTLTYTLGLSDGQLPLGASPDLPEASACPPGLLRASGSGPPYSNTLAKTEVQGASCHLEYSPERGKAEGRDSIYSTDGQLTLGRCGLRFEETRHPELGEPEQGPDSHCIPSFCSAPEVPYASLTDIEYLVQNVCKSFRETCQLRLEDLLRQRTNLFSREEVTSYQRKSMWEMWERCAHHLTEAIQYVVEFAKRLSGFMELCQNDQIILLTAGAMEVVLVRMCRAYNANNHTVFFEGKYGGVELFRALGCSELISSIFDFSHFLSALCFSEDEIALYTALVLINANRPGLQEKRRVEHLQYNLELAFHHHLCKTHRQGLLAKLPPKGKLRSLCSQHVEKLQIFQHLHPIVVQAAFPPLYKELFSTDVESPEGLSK
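Luciferase reporter read in Schneider cells carrying Gal4-RORγ (mouse) and UAS-Photinus luciferase; cells given compound 1 h before 700 uM copper sulfate induction, then incubated 20 h at ambient temperature.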
* hit, by the source's call; ? = inconclusive; . = not tested or not shown; [ ] = another dose, or the depositor's remark. In the library only some 19% were active in any assay of this set; here they are far more common. Calls come from the whole dose curve; as a rule, active = well fitted curve in the direction sought with a large enough effect; inconclusive = small, poorly fitted or top-dose-only effect, or another doubt; inactive = no such curve, though single readings can be large; an effect the other way counts as inactive or inconclusive. % is set by controls: 0 for no effect and ±100 for the full control effect; potency is the fitted concentration of half-maximal effect.

SMILES	DT40 TDP1 CPT	TDP1 inh	VP16 counter	TDP1 cell noCPT	RORgamma inh
CC(C)c1onc(-c2c(Cl)cccc2Cl)c1COc1ccc(/C=C/c2cccc(C(=O)O)c2)c(Cl)c1	.	-12.8%	5.62µM*	.	-44.9%
N#C/C(=C\c1ccc(O)c([N+](=O)[O-])c1)c1nc2ccccc2s1	25.9µM*	9.3%	?	16.4µM*	21.0%
CCc1c(C#N)c(SCCC(=O)Nc2ccc(F)cc2)nc2c1C(=O)CC(C)(C)C2	16.4µM*	-1.0%	-5.8%	?	20.4%
CCOC(=O)c1c(C)[nH]c(C(=O)N/N=C\c2ccccc2Cl)c1C	16.4µM*	-5.5%	?	16.4µM*	8.91µM*
COc1cc(C(=O)OCC(=O)N2CC(C)OC(C)C2)cc(OC)c1OC (stereo not given)	12.8%	.	-3.1%	-0.5%	25.9%
O=C(Cn1ncc2c3ccccc3n(Cc3ccccc3F)c2c1=O)NC1CCCCCC1	7.31µM*	2.5%	.	14.6µM*	.
CCOc1ccc(S(=O)(=O)N2CCN(c3ccccc3F)CC2)c2cccnc12	20.6µM*	6.3%	-5.3%	16.4µM*	35.9%
COc1ccc2cc(S(=O)(=O)N3CCCCC3)ccc2c1S(=O)(=O)N1CCCCC1	20.6µM*	3.1%	2.6%	?	-6.9%
O=C(CSc1cn(CC(=O)N2CCCC2)c2ccccc12)Nc1ccccc1C(F)(F)F	?	-5.1%	.	?	.
COc1ccc(NC(=O)CSc2nc(N)c(NC(=O)c3cccs3)c(=O)[nH]2)cc1	?	.	-3.2%	16.0%	-24.0%
Cc1ccc(C)c(Cn2c(=O)n(CCCCC(=O)NCc3ccccc3Cl)c(=O)c3ccccc32)c1	7.31µM*	-0.9%	.	7.31µM*	.
CN(C)c1ccc(-c2nccc(NCc3cccs3)n2)cc1	20.6µM*	.	-35.7%	23.1µM*	-42.4%
CN(C)c1ccccc1C(=O)N1CCCC(C(=O)c2ccc3ccccc3c2)C1 (stereo not given)	?	2.7%	4.1%	23.1µM*	?
Cn1cccc1/C=C1\SC(=O)N(c2ccc(O)cc2)C1=O	-22.4%	-0.6%	-20.0%	?	2.82µM*
CCn1c(C)c(C)c2cc(C(=O)NCc3ccc(N(C)C)cc3)ccc21	?	13.2%	.	?	.
CCc1ccc(OCC(=O)N(Cc2ccco2)Cc2ccco2)cc1	?	7.0%	.	20.6µM*	.
COc1ccc(-n2c(-c3ccccc3)nnc2-c2ccc(Cl)cc2)cc1	-11.9%	0.0%	-11.8%	?	9.3%
COc1cc(NC(=O)COC(=O)CCCC2=NS(=O)(=O)c3ccccc3N2)cc(OC)c1	0.1%	1.7%	-4.0%	15.5%	-14.1%
COc1ccc(C2CC(=O)c3cnc(NC(=O)c4ccccc4OC)nc3C2)c(OC)c1 (stereo not given)	16.4µM*	8.0%[56.1 µM]	-11.9%	14.6µM*	7.3%
Cc1cccc(NC(=O)c2nc[nH]c2C(=O)NCc2ccccc2)c1	?	1.9%	.	?	.
CCC(CC)C(=O)Nc1cc(-c2ccccc2F)nn1-c1ccccc1	?	5.4%	.	?	.
Cc1nn(C)c(C(=O)N/N=C/c2ccc(C(F)(F)F)cc2)c1[N+](=O)[O-]	1.6%	5.3%	?	0.6%	17.2%
CN(C)CC(=O)c1c(N)n(Cc2ccccc2)c(=O)n(C)c1=O	11.4%	1.8%	3.6%	2.2%	14.6%
CC(C)[C@@H](CO)NC(=O)c1ccc2c3n(nc2c1)-c1ccccc1CO3	?	4.7%	?	?	?
CC(C)NS(=O)(=O)c1ccc(NC(=S)NC(=O)c2ccc(-c3ccccc3)cc2)cc1	11.2µM*	4.0%	?	14.1µM*	7.08µM*
SMILES	DT40 TDP1 CPT	TDP1 inh	VP16 counter	TDP1 cell noCPT	RORgamma inh
CCc1ccccc1NC(=O)Cn1c(=O)n(-c2ccc(C)cc2)c(=O)c2c1c1cc(C)ccc1n2C	-4.1%	9.9%	.	-0.9%	.
CC(=O)N[C@@H](C)c1nc2ccccc2n1CCNC(=O)[C@H]1CCCN1c1nc(CN2CCCCC2)cs1	.	.	-8.1%	.	-29.8%
COc1cc2c(cc1OC)C(c1ccc(Cl)cc1)=NCC2	16.4µM*	.	0.7%	8.2µM*	-37.8%
O=C(c1c[nH]c(C(=O)C(Cl)(Cl)Cl)c1)c1ccc(F)cc1F	?	.	-19.7%	13µM*	?
NS(=O)(=O)c1ccc(CCNC(=O)CSc2nc3ccsc3c(=O)n2CCCCCC(=O)O)cc1	-0.1%	5.3%	-3.8%	?	7.94µM*
Cc1cc(C)nc(SCc2ccc(C(=O)N/N=C/c3cccc(O)c3O)cc2)n1	5.17µM*	-2.4%	1.58µM*	5.8µM*	1.41µM*
Cc1c(C(=O)OCC(C)C)[nH]c2c1C(=O)CC(c1cccs1)C2 (stereo not given)	2.91µM*	-2.3%	?	3.66µM*	?
Cc1cc(C)cc(NC(=O)CSc2n[nH]c(-c3cccnc3)n2)c1	-21.1%	8.7%[0.0935 µM]	-4.5%	0.6%	16.7%
COc1ccc(N2C[C@H](Cc3ccccc3)[C@@H](CC(=O)Nc3ccccc3)C2=O)cc1	?	.	.	20.6µM*	.
CCOC(=O)c1c(-c2ccc(OC)cc2)csc1NC(=O)CSc1ccccc1	?	-5.9%	12.0%	?	1.8%
Fc1ccc(-c2noc3ncnc(NCCc4ccccc4)c23)cc1	?	-9.5%	.	16.4µM*	.
NC(=O)OC[C@H](O)COc1ccc(Cl)cc1	.	4.3%[56.1 µM]	-9.4%[17 µM]	.	3.9%[2.98 µM]
O=C(N/N=C/c1c[nH]c2c1ccc1ccccc12)c1ccc([N+](=O)[O-])cc1	6.0%	0.6%	-3.7%	2.8%	23.6%
CN(C(=O)COC(=O)c1ccc(C(C)(C)C)cc1)C1CCS(=O)(=O)C1 (stereo not given)	-1.3%	-0.2%	.	-3.5%	.
Cn1ncc([N+](=O)[O-])c1C(=O)Nc1ccccc1C#N	3.0%	.	.	10.6%	.
Cc1ccc(C(=O)n2c(-c3ccccc3)cnc2SCC(=O)Nc2ccc(C)cc2C)cc1	?	8.1%	-2.9%	25.9µM*	?
Cc1cc(C)c(S(=O)(=O)N2CCN(C(=O)C3COc4ccccc4O3)CC2)c(C)c1 (stereo not given)	13µM*	-8.4%	.	9.2µM*	.
CC1=C/C(=C/N(C)c2ccccc2)C(=O)S1	20.6µM*	.	21.0%	25.9µM*	5.1%
CCc1cc(C(=O)OC)c(N2C(=O)C3C4C=CC(C4)C3C2=O)s1 (stereo not given)	-26.4%	-10.0%	.	-0.7%	3.9%[0.365 µM]
COC(=O)c1ccc(/C=C/c2c(-c3ccsc3)oc3ccc(N4CCOCC4)cc23)cc1	18.4µM*	.	6.8%	?	22.5%
CC(C)c1cccc(C(C)C)c1NC(=O)COc1nncc2ccccc12	-21.1%	1.2%	1.6%	?	24.4%
